MCF10A rereplic – induces DNA re-replication in MCF 10a normal breast cells. MCF 10A DNA re-replication, Hoechst nuclear intensity, 48 h. Potency, µM (titrated, usually from 46.1 µM), inactives show at the highest dose activity, positive = re-replication, most hits filed as activators. 2.9% of 350,000 active. AID 624296; further: potency means the concentration at half of the fitted maximal effect; % of control where 0% means no effect; nearly all actives have a fitted effect of over 50% in size
VP16 counter – inhibits Gal4-VP16 luciferase reporter, ROR gamma counter-screen. Potency, µM (top dose mostly 53.6 µM), for the others: at the highest dose activity, negative = inhibition, most hits filed as inhibitors. Drosophila S2 Gal4-VP16 UAS-luciferase, luminescence, 20 h. 3.5% of 310,000 active;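 further: Gal4-VP16 expression switched on by copper sulfate through the metallothionein promoter; potency means the concentration at half of the fitted maximal effect; on the % scale 0 is the no-effect control and ±100 the full control effect; nearly all actives have a fitted effect of over 50% in size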
Giardia kill – kills Giardia lamblia | activity change, % at 7.66 µM, hits read low | 0.15% of 340,000 active | Giardia lamblia trophozoite viability; in the data active means activity change below about -80%; inconclusive means between about -30% and that limit;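 further: parasites exposed to compound for two days anaerobically before the ATP read; on the % scale 0 is the no-effect control and ±100 the full control effect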
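Media and compound were dispensed first, then trophozoites at 100 cells/well; plates sat 48 hrs at 37 deg C without oxygen before ATP luminescence reagent was added and read after 15-30 min at room temperature.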
SW480 rerep – induces DNA re-replication in SW480 colon adenocarcinoma cells. AID 624297. 1.8% of 340,000 active. Potency, µM (highest dose often 46.1 µM), without a hit: at the top dose re-replication activation, most hits filed as activators. SW480 DNA re-replication, Hoechst DNA content imaging, 48 h; further: potency means the concentration at half of the fitted maximal effect; % of control where 0% means no effect; nearly all actives have a fitted effect of over 55% in size
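SW480 cells exposed to compounds for 48 hr at 37 C, 5% CO2, then Hoechst-stained 40 min. Nuclear DNA content imaged by fluorescence scanning (405 nm excitation, 500-530 nm emission); re-replication scored as increased high-intensity nuclei.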
RORgamma inh – ROR gamma (mouse) transcription inhibition | P51450 | Drosophila S2 Gal4-RORgamma UAS-luciferase reporter, 20 h | Potency, µM (doses to about 53.6 µM), for the others: top-dose activity change, negative = inhibition, most hits filed as inhibitors | 5.4% of 310,000 active | AID 2551; further: potency means the concentration at half of the fitted maximal effect; on the % scale 0 is the no-effect control and ±100 the full control effect; nearly all actives have a fitted effect of over 60% in size
Target sequence (P51450 whole entry, looked up, the tested form may be a part): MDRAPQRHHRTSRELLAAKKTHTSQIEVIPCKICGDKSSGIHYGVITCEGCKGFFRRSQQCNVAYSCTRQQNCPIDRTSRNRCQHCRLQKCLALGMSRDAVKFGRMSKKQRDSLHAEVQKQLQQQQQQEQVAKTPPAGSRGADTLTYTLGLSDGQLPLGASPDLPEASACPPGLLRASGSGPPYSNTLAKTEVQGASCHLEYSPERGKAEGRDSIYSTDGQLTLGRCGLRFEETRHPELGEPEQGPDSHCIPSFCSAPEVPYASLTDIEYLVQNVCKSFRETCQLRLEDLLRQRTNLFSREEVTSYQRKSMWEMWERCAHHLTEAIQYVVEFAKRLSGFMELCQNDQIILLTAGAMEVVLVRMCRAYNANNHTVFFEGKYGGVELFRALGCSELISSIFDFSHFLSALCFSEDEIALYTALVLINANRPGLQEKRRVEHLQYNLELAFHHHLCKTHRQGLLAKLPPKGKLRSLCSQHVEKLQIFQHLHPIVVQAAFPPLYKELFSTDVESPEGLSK
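Drosophila Schneider cells stably carrying a metallothionein-driven Gal4 DBD–ROR gamma fusion and a UAS-Photinus luciferase reporter were exposed to compound for 1 hr, then induced with copper sulfate (700 uM final) for 20 hr at ambient temperature before luminescence reading.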
BCR signal inh – inhibitors of chronic active B-cell receptor signaling | Potency, µM (titrated, usually from 46.1 µM), for inactives: at the highest dose activity change, negative = inhibition, usual class: inhibitors | AID 493014 | ABC-DLBCL IkBa-CBG/CBR reporter, luminescence ratio, 4 h | 0.05% of 340,000 active; active means well fitted inhibition curve with a large enough effect in the signal ratio, with a control signal flat, not every such curve was filed as active; inconclusive means small, poorly fitted or top-dose-only effect, or effect the other way, or a change in a side signal; the % refers to the signal ratio;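 further: potency means the concentration at half of the fitted maximal effect; plate controls were basal doxycycline-induced cells for no effect and cells given 10 µM MG132 for full effect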
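TMD8 ABC-DLBCL cells carrying doxycycline-inducible green luciferase fused to IkappaBalpha plus unfused red luciferase were exposed to compounds (up to 46 uM) for 4 hrs at 37C. Activity came from the overlap-corrected green/red luminescence ratio.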
The depositor's hits bear a star; ? = inconclusive; · = no result shown; ! = not active in a repeat; [ ] = another dose, or the depositor's remark. Shown are actives, neighbours in structure and some others; about 8.3% of the full set was active somewhere. Unless noted, the call rests on the fitted dose curve; in most records, active means well fitted curve in the direction sought with a large enough effect; inconclusive means small, poorly fitted or top-dose-only effect, or another doubt; inactive means no such curve, though single readings can be large; an effect the other way counts as inactive or inconclusive.

SMILES	MCF10A rereplic	VP16 counter	Giardia kill	SW480 rerep	RORgamma inh	BCR signal inh
COc1cc(NC(=S)Nc2cccc(Cl)c2Cl)c(OC)cc1Cl	8.4%	?	-4.2	1.5%[9.22 µM]	?	-5.0%
CC(O)[C@H]1CNC(=S)N1CCc1cccc(F)c1 (some centres undefined)	2.3%	-13.0%	2.1	-0.3%	-0.1%	?
COc1cc(/C=C/C(=O)/C=C(O)/C=C/c2ccc(O)c(OC)c2)ccc1O	33.5µM*	?	-13.5	29.9µM*	15.8µM*!	?
COC(=O)c1ccc(-n2nnnc2SCC(=O)Nc2cc(OC)ccc2OC)cc1	-10.7%	-24.5%	-6.6	-10.5%	17.9%[10 µM]	-2.2%
COC(=O)[C@@H]1C[C@@]2(O)[C@H](O)[C@H](O)[C@H](O)C[C@H]2N1Cc1ccc(N2CCOCC2)cc1	·	4.6%	·	·	-5.7%	·
Cc1c(C)c(C)c(C(=O)CCc2cccc(NC(=O)CCC(=O)O)c2)c(C)c1C	-7.7%	-9.0%	4.5	-5.4%	22.9%	3.0%
NCCO	·	8.1%	·	·	-29.5%	·
Cc1ccc(NC(=S)NC(=O)c2sc3ccccc3c2Cl)c(C(=O)O)c1	·	?	·	·	7.08µM*	?
CCOC(=O)C1=C(CC)Nc2ccccc2N/C1=N\S(=O)(=O)c1ccccc1OC	19.0%	·	-2.9	-9.4%	·	-0.4%
O=C(CSc1nnc2scc(-c3ccccc3)n12)N1CCN(Cc2ccccc2)CC1	3.1%	-8.2%	17.7	-1.8%	8.91µM*	?
O=C(COC(=O)/C=C/c1ccc(OC(F)F)cc1)NC1CCCC1	-4.6%	·	2.8	-3.4%	·	-0.3%
CCCc1cc(=O)[nH]c(SCC(=O)Nc2cc(C)on2)n1	-24.9%	1.1%	?	-5.5%[1.84 µM]	10.7%	0.3%
CCOC(=O)NC(=O)CSc1nnnn1-c1ccc(Cl)cc1	1.84µM*	1.9%	8.0	5.17µM*	-24.0%	0.7%
O=[N+]([O-])c1ccc(O)c(Nc2ncnc3ccc(Br)cc23)c1	13µM*	-19.5%	-4.3	?	?	?
CS(=O)(=O)c1ccc(-n2c(=O)n(Cc3ccccc3)c(=O)c3[nH]cnc32)cc1	-2.8%	-7.2%	-8.1	2.5%	2.7%	?
COc1ccc(-c2n[nH]c(=S)n2-c2ccc(C)cc2C)cc1	6.2%	5.01µM*	-3.6	-9.6%	2.82µM*	-0.5%
N#C/C(=C\N1CCN(Cc2ccc3c(c2)OCO3)CC1)c1nc2ccccc2s1	20.6µM*	-2.4%	-9.5	?	?	?
COCCCNC(=S)NNC(=O)c1ccc(C(C)(C)C)cc1	1.1%	-20.2%	-20.9	-3.6%	-42.3%	-0.1%
Cc1oc(-c2ccc(-c3ccccc3)cc2)nc1CN(C)C1CCOC1 (centres undefined)	?	?	8.6	16.4µM*	14.1µM*	?
C/C=C1\COC(C(=O)NCc2ccncc2)(C(F)(F)F)C=C1C=C1CCCCC1 (centres undefined)	?	?	35.1	?	15.8µM*	·
CN(Cc1cc(Cl)cc(Cl)c1O)Cc1c(O)ccc2ccccc12	23.1µM*	·	29.8	?	·	·
CCc1ccccc1NC(=O)c1ccc(Cn2cc([N+](=O)[O-])cn2)cc1	-1.7%	0.2%	11.7	1.03µM*	37.5%	-0.4%
CC(C)[C@H](NC(=O)c1cccc(S(=O)(=O)N2CCOCC2)c1)C(=O)Nc1nc2ccccc2s1	9.9%	0.7%	6.5	0.4%	?	0.0%
CCNC(=S)NCc1ccc(Cl)cc1	-2.5%	·	5.1	-2.5%	·	·
COc1ccc(/C=C2\NC(=O)C(C=NCc3ccccc3)=C2O)cc1	3.0%	-18.4%	-6.6	-3.3%	-15.9%	-0.2%
SMILES	MCF10A rereplic	VP16 counter	Giardia kill	SW480 rerep	RORgamma inh	BCR signal inh
NC(=S)N/N=C/c1ccccc1O	-3.3%	6.31µM*	-2.2	-9.3%	3.55µM*	2.0%
Cc1ccc(-c2csc3nc4c5ccccc5c(NCCCN(C)C)nn4c(=O)c23)cc1	18.4µM*	?	-10.0	?	?	-7.4%
CO[C@H]1/C=C/O[C@@]2(C)Oc3c(C)c(O)c4c(O)c(c(/C=N\N5CCN(C6CCCC6)CC5)c(O)c4c3C2=O)NC(=O)/C(C)=C\C=C\[C@H](C)[C@H](O)[C@@H](C)[C@@H](O)[C@@H](C)[C@H](OC(C)=O)[C@@H]1C	7.9%	-19.3%	·	?	3.2%	·
CCOC(=O)C1CCCN(C(=S)Nc2ccc(C)cc2C)C1 (centres undefined)	0.0%	?	4.7	0.7%	11.2µM*	-12.1%
O=C(/C=C/c1cn(CC(O)CN2CCCCCC2)c2ccccc12)c1cccs1 (centres undefined)	14.6µM*	-20.5%	6.9	18.4µM*	9.5%	?
NCCC[C@@H](CC(=O)N[C@@H]1CCCC[C@H]1C(=O)N[C@H](CC(=O)N[C@@H](CCC(=O)O)CC(=O)O)Cc1c[nH]c2ccccc12)NC(=O)C[C@H](CO)NC(=O)[C@@H]1CNCC[C@H]1N	·	1.0%	·	·	-23.4%	·
Cc1ccc(S(=O)(=O)N(C)C)cc1NC(=O)C(C)N(C)CCOc1ccc(Cl)cc1 (centres undefined)	18.4µM*	?	-0.9	?	?	-0.3%
Cc1cccc(N/C=C/C(=O)c2ccc(Cl)cc2)c1	10.4%	?	16.0	1.9%	3.16µM*	?
COC(=O)c1c(NC(=S)Nc2cc(OC)c(Cl)cc2OC)sc2c1CCCCC2	?	?	-1.3	-1.9%	17.1%	5.0%
Cc1cc(NS(=O)(=O)c2ccc(NC(=O)c3ccc([N+](=O)[O-])s3)cc2)nc(C)n1	18.4µM*	·	-4.4	?	·	-7.8%
Nc1nonc1-n1nnc(C(=O)N/N=C/c2ccccc2Cl)c1CN1CCOCC1	-0.1%	0.6%	3.3	-1.9%	7.5%	?
O=C(Nc1cccc([N+](=O)[O-])c1)c1ccccc1	1.6%	3.4%	-4.2	-2.7%	?	-11.2%
O=C(N/N=C/c1ccc(OC(F)F)cc1OC(F)F)c1cccc(S(=O)(=O)N2CCOCC2)c1	-0.5%	-24.2%	-5.2	-2.1%	22.9%	-5.3%
COc1ccc(NC(=S)NC(=O)Cc2ccccc2)c(OC)c1	6.4%	11.2µM*	6.0	4.4%	14.1µM*	-1.2%
Cc1ccc(-c2cc(C(=O)N3CCCc4ccccc43)c3ccccc3n2)cc1	20.6µM*	1.8%	8.0	?	35.8%	6.7%
CCOC(=O)Nc1ccc2c(c1)N(C(=O)CN(CC)CC)c1ccccc1C=C2	11.6µM*	-11.5%	-1.8	3.1%	-0.5%	-8.5%
COc1ccc(C(=O)Nc2cccc(C)n2)cc1S(=O)(=O)N1CCCc2ccccc21	2.1%	·	1.0	-90.3%	·	·
O=[N+]([O-])c1cccc(-c2ccc(/C=N/Nc3nc(N4CCCCC4)nc(N4CCCCC4)n3)o2)c1	-14.5%	-5.7%	10.5	1.8%	10µM*	3.0%
O=C(CCN1CCC(c2ccc(Cl)s2)=N1)c1ccc(Cl)s1	26.6%	-1.1%	21.4	-1.1%	-3.3%	4.8%
CCOC(=O)C(C(=O)OCC)C(Nc1ccccc1)c1ccccc1 (centres undefined)	20.6µM*	-13.7%	-29.1	1.0%	-26.6%	?
OCCNc1nc(NCCC2=CCCCC2)nc(N2CCOCC2)n1	-3.2%	?	15.9	-0.7%	?	?
Fc1ccc(CNC(=S)Nc2cccc(Cl)c2)cc1	16.4µM*	11.2µM*	12.8	4.7%	5.62µM*	6.3%
